Test results from PubChem BioAssay AID602340 (Broad Institute, 2012).
Among all 330,000 compounds or so, about 2,600 (0.79%) were called active.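 The calls were made as follows: active = mean ATP rescue above about 67%, or every replicate alone reaching that limit (limit read from the data, passing the limit was not always enough); inconclusive = no clear call, values can overlap the other calls; inactive = mean under the limit and some replicate under it.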 The full list was thinned out, with actives kept by preference.

Experiment: protection of differentiated C2C12 cells from simvastatin – single point, plate reader, primary screen (AID 602340);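 also: myotubes were challenged with 10 µM simvastatin during compound exposure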
Conditions: C2C12 myotubes + simvastatin, ATP luminescence, 48 h; at 7.49 µM; hits give high values; scaled: DMSO 0, geranylgeraniol control 100

| SMILES | rescue of ATP level |
| --- | --- |
| Cc1ccc(S(=O)(=O)N2[C@@H](c3ccccc3F)C(C(=O)O)=CC[C@H]2c2ccc(Cl)cc2)cc1 | 21.4% (inactive) |
| O=C(C[C@H]1C=C[C@@H](NC(=O)C2CCOCC2)[C@@H](CO)O1)NCC1CCCCC1 | -2.92% (inactive) |
| Cc1nn(C)c(Oc2ccccc2)c1[N+](=O)[O-] | 72.4% (active) |
| CCCC(O)C#Cc1cnc2c(c1)C(=O)N([C@H](C)CO)C[C@H](C)[C@H](CN(C)Cc1ccc(F)cc1)O2 (some centres not stated) | -2.92% (inactive) |
| CCCNC(=O)N1C[C@H]2[C@@H](c3ccccc31)[C@H](CO)N2C(=O)NC(C)C | -5.25% (inactive) |
| CC(=O)N(C)C[C@H]1Oc2cc(C#CC3CC3)ccc2S(=O)(=O)N([C@H](C)CO)C[C@@H]1C | 9.57% (inactive) |
| CNC[C@H]1Oc2ncc(C#Cc3ccccc3F)cc2C(=O)N([C@H](C)CO)C[C@H]1C | -12.3% (inactive) |
| O=C(NCC[C@@H]1CC[C@H](NC(=O)Nc2cc(F)ccc2F)[C@@H](CO)O1)Nc1ccc(Cl)cc1 | 2.28% (inactive) |
| Cc1ccc(C(=O)NC23CC4CC(CC(C4)C2)C3)c(Cl)c1 | -14.4% (inactive) |
| CC=Cc1ccc2n(c1=O)C[C@@H]1[C@@H](CO)[C@H](C(=O)NCC)[C@H]2N1CCC(F)(F)F (mixture of isomers) | 12.8% (inactive) |
| CO[C@H]1CN(C)C(=O)c2ccc(NC(=O)C3CC3)cc2OC[C@@H](C)N(C)C[C@H]1C | 2.87% (inactive) |
| COc1ccc(NC(=O)Nc2ccc3c(c2)C(=O)N([C@@H](C)CO)C[C@H](C)[C@H](CN(C)C(=O)Nc2ccccc2)OCCCC[C@@H](C)O3)cc1 | 0.523% (inactive) |
| C[C@@H]1CN([C@@H](C)CO)C(=O)c2cc(C3=CCCCC3)cnc2O[C@H]1CN(C)CC1CCOCC1 | -11.9% (inactive) |
| CCOC(=O)C1CCN(C(=O)Cn2cc(C#N)c3ccccc32)CC1 | 99.6% (active) |
| CCC(CC)c1nnc(NS(=O)(=O)Cc2ccccc2)s1 | 117% (active) |
| COc1cc(OC)c(C(=O)N2CCCC2)cc1OC | -3.44% (inactive) |
| CCCOc1ccc(Cn2c(O)cc(=O)[nH]c2=O)cc1 | 2.27% (inactive) |
| Cc1cc(C)cc(NS(=O)(=O)Cc2ccccc2)c1 | 1.96% (inactive) |
| CC(=O)N1[C@@H](CO)[C@H](c2ccccc2)[C@@H]1CN(C(=O)c1ccccc1)C(C)C | 3.57% (inactive) |
| O=C(CN1CCN(c2nc(-c3ccccc3)cs2)CC1)NCc1ccc2c(c1)OCO2 | 124% (active) |
| O=C(Nc1ccccc1)Oc1cccc2cccnc12 | 101% (active) |
| O=C(OCCOc1ccccc1F)c1cc(S(=O)(=O)N2CCOCC2)ccc1F | 12.7% (inactive) |
| CCCN(C)C[C@@H]1Oc2ncc(C#CC3CC3)cc2C(=O)N([C@H](C)CO)C[C@H]1C | 8.64% (inactive) |
| CN(C)C(=O)[C@@H]1[C@@H](CO)[C@@H]2Cn3c(ccc(-c4ccccc4F)c3=O)[C@@H]2N1C(=O)C1CC1 | -6.7% (inactive) |
| O=C(C[C@@H]1CC[C@@H]2[C@H](COC[C@H](O)CN2C(=O)Nc2cccc(Cl)c2)O1)NCCCN1CCOCC1 | -20.2% (inactive) |
| CCC(=O)Nc1ccc2c(c1)OC[C@H](C)N(CC1CCCCC1)C[C@@H](C)[C@H](OC)CN(C)C2=O | 13.2% (inactive) |

| SMILES | rescue of ATP level |
| --- | --- |
| CCCS(=O)(=O)N1CCCC(C(=O)N2CCN(c3ccccc3)CC2)C1 (configuration not stated) | 103% (active) |
| Cn1c(=O)n(C)c2cc(C(=O)Nc3ccc(Br)cc3)ccc21 | -4.21% (inactive) |
| Cc1ccccc1S(=O)(=O)Nc1ccc2c(c1)C(=O)N(C)[C@H]1CC[C@@H](CC(=O)O)O[C@H]1CO2 | 10.2% (inactive) |
| COCC(=O)Nc1ccc2c(c1)OC[C@H](C)N(C(=O)Cc1ccccn1)C[C@H](C)[C@@H](OC)CN(C)C2=O | 9.72% (inactive) |
| CNC(=O)C[C@@H]1CC[C@@H]2[C@@H](COc3ccc(NC(=O)Nc4ccccc4OC)cc3C(=O)N2C)O1 | 10.7% (inactive) |
| CO[C@@H]1CN(C)C(=O)c2ccc(NS(=O)(=O)c3cccc(F)c3)cc2OC[C@H](C)N(C(=O)Cc2cccnc2)C[C@@H]1C | 19.8% (inactive) |
| O=C(NCc1ccc(Cl)c(Cl)c1)c1cccnc1 | 106% (active) |
| CN1CCN(CCCNC(=O)c2ccc(/C=C3\Oc4ccccc4N(Cc4ccc(Cl)cc4)C3=O)cc2)CC1 | 88.6% (active) |
| CC(OC(=O)c1ccc2noc(-c3ccccc3)c2c1)C(N)=O (configuration not stated) | 20.5% (inactive) |
| C[C@@H]1CN([C@@H](C)CO)C(=O)c2cc(C#CC3CC3)cnc2O[C@@H]1CN(C)C(=O)Cc1ccccn1 | 13.5% (inactive) |
| COc1ccc(S(=O)(=O)N(C)C[C@H]2Oc3c(NC(=O)C4CCOCC4)cccc3C(=O)N([C@@H](C)CO)C[C@@H]2C)cc1 | -29.4% (inactive) |
| O=C(C[C@H]1C=C[C@H](NC(=O)CN2CCOCC2)[C@@H](CO)O1)NCc1cccc(F)c1 | -2.71% (inactive) |
| Nc1ccc(C(=O)OCC(=O)NC2CCS(=O)(=O)C2)cc1[N+](=O)[O-] (configuration not stated) | -3.1% (inactive) |
| CCNC(=O)C[C@@H]1C=C[C@@H](NC(=O)C2CCOCC2)[C@@H](CO)O1 | -1.82% (inactive) |
| Cc1noc(C)c1NC(=O)N(C)C[C@H]1Oc2c(NC(=O)c3nc4ccccc4s3)cccc2C(=O)N([C@@H](C)CO)C[C@@H]1C | -9.27% (inactive) |
| CNC(=O)C[C@H]1CC[C@H]2[C@H](COc3ccc(NC(=O)Nc4ccc(F)cc4)cc3C(=O)N2C)O1 | 17.2% (inactive) |
| COC(=O)C[C@H]1CC[C@H](NC(=O)Nc2ccc(C(F)(F)F)cc2)[C@H](CO)O1 | -6.07% (inactive) |
| CCCCOC(=O)Nc1sc2nc(C)cc(C)c2c1-n1cccc1 | 66.9% (active) |
| COCCn1c(CN(Cc2ccccc2)Cc2ccccc2)nc2c1c(=O)n(C)c(=O)n2C | 30.5% (inactive) |
| CCCN1C2CCCC1CC(NC(=O)c1cccc(OC)c1)C2 (configuration not stated) | -3.95% (inactive) |
| CCCNC(=O)N1[C@@H]2CN(C)c3ccccc3[C@@H]2[C@@H]1CO | 9.21% (inactive) |
| COCC(=O)Nc1ccc2c(c1)OC[C@H](C)N(C(=O)c1cnccn1)C[C@@H](C)[C@H](OC)CN(C)C2=O | 3.92% (inactive) |
| O=C(CSc1ncn[nH]1)N/N=C/c1ccc(F)cc1 | 2.49% (inactive) |
| CC1(C)Cc2cccc(OCC(=O)NCc3ccccc3)c2O1 | 1.33% (inactive) |
| Cc1ccc(-n2nc3ccc(NC(=O)/C=C/c4ccco4)cc3n2)cc1C | 97.3% (active) |
| CO[C@H]1CN(C)C(=O)c2ccc(NC(=O)C3CC3)cc2OC[C@H](C)N(CCc2ccccc2)C[C@H]1C | 15.6% (inactive) |

| SMILES | rescue of ATP level |
| --- | --- |
| COc1cc(/C=N/NC(=O)CNC(=O)c2ccncc2)ccc1OC(C)=O | -8.66% (inactive) |
| O=C(c1c(F)cccc1Cl)N1CCN(c2ccccn2)CC1 | -10.5% (inactive) |
| NC(=O)Nc1ccc(C(=O)OCC(=O)NC2CCCc3ccccc32)cc1 (configuration not stated) | -1.62% (inactive) |
| COc1ccc(C2(c3ccc(OC)cc3)NC(=O)N(CC(=O)Nc3cc(C)on3)C2=O)cc1 | -1.37% (inactive) |
| CC=CCn1c(SCCCc2ccccc2)nc2c1c(=O)[nH]c(=O)n2C | 1.54% (inactive) |
| CC(C)NC(=O)Nc1ccc2c(c1)CC(=O)N([C@H](C)CO)C[C@H](C)[C@@H](CN(C)C(=O)Nc1ccc(F)cc1)O2 | -12.6% (inactive) |
| CCCNC(=O)N(C)C[C@@H]1Oc2ncc(-c3ccccc3F)cc2C(=O)N([C@@H](C)CO)C[C@H]1C | 15.3% (inactive) |
| COCC(=O)N1C[C@H]2[C@@H](c3ccccc31)[C@@H](CO)N2C(=O)NC(C)C | 17% (inactive) |
| CCCC#Cc1ccc2c(c1)O[C@@H](CN(C)CC1CC1)[C@@H](C)CN([C@H](C)CO)S2(=O)=O | 33.5% (inactive) |
| COc1ccc(C2=NN(C(=O)CSc3nnnn3C)C(c3ccco3)C2)cc1 (configuration not stated) | -6.88% (inactive) |
| C[C@H]1CN([C@@H](C)CO)C(=O)Cc2cc(NS(=O)(=O)c3ccc(F)cc3)ccc2O[C@H]1CN(C)Cc1ccc(C(F)(F)F)cc1 | 15.6% (inactive) |
| CCCNC(=O)[C@@H]1[C@@H](CO)[C@@H]2Cn3c(ccc(-c4ccccc4F)c3=O)[C@H]1N2CC1CC1 | -5.23% (inactive) |
| CCCC#Cc1cnc2c(c1)C(=O)N([C@H](C)CO)C[C@@H](C)[C@@H](CN(C)C(=O)Nc1ccccc1OC)O2 | 11.6% (inactive) |
| O=C(C[C@@H]1C[C@H]2c3cc(NC(=O)Nc4ccccc4F)ccc3O[C@H]2[C@@H](CO)O1)NCc1ccncc1 | 2.48% (inactive) |
| CCOC(=O)CSc1nc2ccc(C)cc2[nH]1 | 11.3% (inactive) |
| C[C@@H]1CN([C@@H](C)CO)C(=O)c2cc(C#CC(C)(C)O)cnc2O[C@@H]1CN(C)C(=O)C1CCOCC1 | 16.9% (inactive) |
| OCCCNC(c1ccccc1)c1ccc(O)cc1 (configuration not stated) | 116% (active) |
| C[C@H](CO)N1C[C@H](C)[C@@H](CN(C)Cc2cccc(F)c2)Oc2cc(C#CC3CC3)ccc2S1(=O)=O | -17.1% (inactive) |
| COc1ccccc1-c1cn(CC[C@@H]2CC[C@@H](NC(=O)c3ccccc3F)[C@H](CO)O2)nn1 | 6.43% (inactive) |
| CC(=O)Nc1ccc(C(=O)CSc2nc3ccc(C)cc3[nH]2)cc1 | 107% (active) |
| CCc1ccc(N2CC(C(=O)NC3=NCCS3)CC2=O)cc1 (configuration not stated) | 109% (active) |
| CCOC(=O)C1CCN(C(=O)CSc2cc(=O)n(C)c3ccccc23)CC1 | 4.85% (inactive) |
| O=C(NCC[C@H]1CC[C@@H](NC(=O)C2CCCCC2)[C@@H](CO)O1)c1ccc(F)cc1 | 10.2% (inactive) |
| CCOCCn1c(C(C)C)nc2ccccc21 | -2.16% (inactive) |
| Cc1ccc(S(=O)(=O)Nc2ccc3c(c2)CC(=O)N([C@@H](C)CO)C[C@H](C)[C@H](CN(C)Cc2ccccc2)O3)cc1 | 21.7% (inactive) |
